Data published in PubChem BioAssay (NCATS).
Inconclusive results are not listed. Active and inactive are the calls of the source. Calls follow the shape of the dose curve; as a rule, active = well fitted inhibition curve with a large enough effect; inconclusive = small, poorly fitted or top-dose-only effect; inactive = flat fitted curve, though single readings scatter.

Key:
[1] = qHTS profiling for inhibitors of Plasmodium falciparum proliferation (AID 504749);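 also: 0% = DMSO vehicle and full inhibition = artemisinin control; nearly all actives have a fitted effect of over 60% in size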; conditions: P. falciparum in erythrocytes, SYBR Green DNA, 72 h, at 28.7 µM (top of the series)
Procedure, shortened: (§1)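 Quantitative HTS: compounds pinned into medium, infected erythrocytes added (0.3% parasitemia, 2.5% hematocrit), 72 h culture at 37 C under 5% CO2. Saponin/Triton lysis with SYBR Green I, overnight RT, then fluorescence read.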

3D7 = assay: as above; conditions: P. falciparum in erythrocytes, SYBR Green DNA, 72 h; series mostly up to 28.7 µM
Procedure, shortened: as §1

7G8 = assay: as above; conditions: P. falciparum in erythrocytes, SYBR Green DNA, 72 h; series mostly up to 28.7 µM
Procedure, shortened: as §1

AA1029 = assay: as above; conditions: P. falciparum in erythrocytes, SYBR Green DNA, 72 h; series mostly up to 28.7 µM
Procedure, shortened: as §1

AS120 = assay: as above; conditions: P. falciparum in erythrocytes, SYBR Green DNA, 72 h; series mostly up to 28.7 µM
Procedure, shortened: as §1

ATS189 = assay: as above; conditions: P. falciparum in erythrocytes, SYBR Green DNA, 72 h; series mostly up to 28.7 µM
Procedure, shortened: as §1

ATS95 = assay: as above; conditions: P. falciparum in erythrocytes, SYBR Green DNA, 72 h; series mostly up to 28.7 µM
Procedure, shortened: as §1

C2A = assay: as above; conditions: P. falciparum in erythrocytes, SYBR Green DNA, 72 h; series mostly up to 28.7 µM
Procedure, shortened: as §1

CP185 = assay: as above; conditions: P. falciparum in erythrocytes, SYBR Green DNA, 72 h; series mostly up to 28.7 µM
Procedure, shortened: as §1

CP191 = assay: as above; conditions: P. falciparum in erythrocytes, SYBR Green DNA, 72 h; series mostly up to 28.7 µM
Procedure, shortened: as §1

CP192 = assay: as above; conditions: P. falciparum in erythrocytes, SYBR Green DNA, 72 h; series mostly up to 28.7 µM
Procedure, shortened: as §1

CP194 = assay: as above; conditions: P. falciparum in erythrocytes, SYBR Green DNA, 72 h; series mostly up to 28.7 µM
Procedure, shortened: as §1

O[C@@H]([C@H](O)[C@H](O)CBr)[C@H](O)CBr
inactive: activity, negative = inhibition ([1]; parasite line A) -11.7% | activity, negative = inhibition ([1]; parasite line B) 1.51% | Potency (3D7) | Potency (7G8) | Potency (AA1029) | Potency (AS120) | Potency (ATS189) | Potency (ATS95) | Potency (C2A) | Potency (CP185) | Potency (CP191) | Potency (CP192) | Potency (CP194)

CC1CC(O)CC(C)(C)C1 (stereo not given)
inactive: activity, negative = inhibition ([1]; parasite line A) -1.2% | activity, negative = inhibition ([1]; parasite line B) 7.51% | Potency (3D7) | Potency (7G8) | Potency (AA1029) | Potency (AS120) | Potency (ATS189) | Potency (ATS95) | Potency (C2A) | Potency (CP185) | Potency (CP191) | Potency (CP192) | Potency (CP194)

COc1ccc(C(=O)c2ccc(C)cc2)c(O)c1
inactive: activity, negative = inhibition ([1]; parasite line A) 16.1% | activity, negative = inhibition ([1]; parasite line B) 14.8% | Potency (3D7) | Potency (7G8) | Potency (AA1029) | Potency (AS120) | Potency (ATS189) | Potency (ATS95) | Potency (C2A) | Potency (CP185) | Potency (CP191) | Potency (CP192) | Potency (CP194)

OCC(O)CO
inactive: activity, negative = inhibition ([1]; parasite line A) 7.74% | activity, negative = inhibition ([1]; parasite line B) 7.55% | Potency (3D7) | Potency (7G8) | Potency (AA1029) | Potency (AS120) | Potency (ATS189) | Potency (ATS95) | Potency (C2A) | Potency (CP185) | Potency (CP191) | Potency (CP192) | Potency (CP194)

CCCCCCCCCCCCCCCCCC(=O)OCC(C)O (stereo not given)
inactive: activity, negative = inhibition ([1]; parasite line A) 4.03% | activity, negative = inhibition ([1]; parasite line B) -12.1% | Potency (3D7) | Potency (7G8) | Potency (AA1029) | Potency (AS120) | Potency (ATS189) | Potency (ATS95) | Potency (C2A) | Potency (CP185) | Potency (CP191) | Potency (CP192) | Potency (CP194)

NCCN
inactive: activity, negative = inhibition ([1]; parasite line A) 5.04% | activity, negative = inhibition ([1]; parasite line B) 2.26% | Potency (3D7) | Potency (7G8) | Potency (AA1029) | Potency (AS120) | Potency (ATS189) | Potency (ATS95) | Potency (C2A) | Potency (CP185) | Potency (CP191) | Potency (CP192) | Potency (CP194)

O=C1c2ccccc2C(=O)c2c1ccc(O)c2O
inactive: activity, negative = inhibition ([1]; parasite line A) 4.44% | activity, negative = inhibition ([1]; parasite line B) -3.93% | Potency (3D7) | Potency (7G8) | Potency (AA1029) | Potency (AS120) | Potency (ATS189) | Potency (ATS95) | Potency (C2A) | Potency (CP185) | Potency (CP191) | Potency (CP192) | Potency (CP194)

CO
inactive: activity, negative = inhibition ([1]; parasite line A) 8.74% | activity, negative = inhibition ([1]; parasite line B) -8% | Potency (3D7) | Potency (7G8) | Potency (AA1029) | Potency (AS120) | Potency (ATS189) | Potency (ATS95) | Potency (C2A) | Potency (CP185) | Potency (CP191) | Potency (CP192) | Potency (CP194)

CC(O)CN(C)C (stereo not given)
inactive: activity, negative = inhibition ([1]; parasite line A) 11.7% | activity, negative = inhibition ([1]; parasite line B) -4.96% | Potency (3D7) | Potency (7G8) | Potency (AA1029) | Potency (AS120) | Potency (ATS189) | Potency (ATS95) | Potency (C2A) | Potency (CP185) | Potency (CP191) | Potency (CP192) | Potency (CP194)

Cc1cc(-c2ccc(N=Nc3ccc4c(S(=O)(=O)O)cc(S(=O)(=O)O)c(N)c4c3O)c(C)c2)ccc1N=Nc1ccc2c(S(=O)(=O)O)cc(S(=O)(=O)O)c(N)c2c1O
inactive: activity, negative = inhibition ([1]; parasite line A) 3.16% | activity, negative = inhibition ([1]; parasite line B) 5.39% | Potency (3D7) | Potency (7G8) | Potency (AA1029) | Potency (AS120) | Potency (ATS189) | Potency (ATS95) | Potency (C2A) | Potency (CP185) | Potency (CP191) | Potency (CP192) | Potency (CP194)

CC12CCC(C1)C(C)(C)C2=O (stereo not given)
inactive: activity, negative = inhibition ([1]; parasite line A) 8.34% | activity, negative = inhibition ([1]; parasite line B) 10.9% | Potency (3D7) | Potency (7G8) | Potency (AA1029) | Potency (AS120) | Potency (ATS189) | Potency (ATS95) | Potency (C2A) | Potency (CP185) | Potency (CP191) | Potency (CP192) | Potency (CP194)

Nc1nccs1
inactive: activity, negative = inhibition ([1]; parasite line A) 12.4% | activity, negative = inhibition ([1]; parasite line B) 11.4% | Potency (3D7) | Potency (7G8) | Potency (AA1029) | Potency (AS120) | Potency (ATS189) | Potency (ATS95) | Potency (C2A) | Potency (CP185) | Potency (CP191) | Potency (CP192) | Potency (CP194)

CC(C)CCCC(C)NC(C)C (stereo not given)
inactive: activity, negative = inhibition ([1]; parasite line A) -16.1% | activity, negative = inhibition ([1]; parasite line B) -1.21% | Potency (3D7) | Potency (7G8) | Potency (AA1029) | Potency (AS120) | Potency (ATS189) | Potency (ATS95) | Potency (C2A) | Potency (CP185) | Potency (CP191) | Potency (CP192) | Potency (CP194)

CCOC(=O)c1cc(-c2ccccc2)nc2ccc(C)cc12
inactive: activity, negative = inhibition ([1]; parasite line A) 17.4% | activity, negative = inhibition ([1]; parasite line B) 7.25% | Potency (3D7) | Potency (7G8) | Potency (AA1029) | Potency (AS120) | Potency (ATS189) | Potency (ATS95) | Potency (C2A) | Potency (CP185) | Potency (CP191) | Potency (CP192) | Potency (CP194)

CC(C)[C@@H](N)C(=O)O
inactive: activity, negative = inhibition ([1]; parasite line A) 1.17% | activity, negative = inhibition ([1]; parasite line B) 12.2% | Potency (3D7) | Potency (7G8) | Potency (AA1029) | Potency (AS120) | Potency (ATS189) | Potency (ATS95) | Potency (C2A) | Potency (CP185) | Potency (CP191) | Potency (CP192) | Potency (CP194)
